Shown are actives, neighbours in structure and some others; about 4% of the full set was active somewhere.
TWEAK-Fn14 inh – inhibitors of TWEAK-Fn14 signaling, primary screen, luciferase reporter cells, uHTS; TWEAK-stimulated Fn14 reporter cells, luciferase luminescence, 8 h; inhibition, % at 10 µM; 2% of 360,000 active; AID 1159606, 2016; in the data active means inhibition above about 50%
CF NFkB inh – inhibitors of PAF-induced NF-kB signaling, primary screen, cell-based, GFP fluorescence, uHTS. KKLEB NF-kB-GFP reporter, GFP fluorescence overnight. inhibition, % at 5 µM. 0.86% of 360,000 active;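 active means at least 50% inhibition at 5 µM, scaled per plate between neutral and stimulator controls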;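 further: PAF is a Pseudomonas aeruginosa culture filtrate used as stimulus; plate controls were PAF-stimulated DMSO wells for no effect and unstimulated DMSO wells for full effect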
KKLEB cytotox – cytotoxicity in KKLEB CF airway cells, primary screen, cytotoxicity control for CF NF-kB inhibitor project, cell-based, uHTS, fluorescence assay plates; AID 602141, 2011; 0.36% of 360,000 active; activity change (cytotoxicity), % at 5 µM; KKLEB CF airway cells viability, ATPlite luminescence, overnight; hits give low values; cells stimulated with P. aeruginosa culture filtrate;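 active means corrected activity change at or below -50% at 5 µM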
Peg3 prom inh – Peg3 promoter-driven luciferase inhibitors, primary screen, cell-based, HeLa, luciferase luminescence; HeLa PEG-Prom luciferase reporter, overnight; inhibition, % at 20 µM; 1.7% of 360,000 active; AID 588405, 2011;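 active means inhibition of at least 50% at 20 µM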
HIF-2a block – HIF-2a reporter inhibitors, primary screen, luminescence, 786-0 RCC cells; 786-0 RCC cells HIF-2a reporter, luciferase luminescence, overnight; AID 624352, 2012; inhibition, % at 18.8 µM; 0.72% of 360,000 active;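 active means inhibition of the luminescence signal of 40% or more relative to plate controls, in a single-dose primary screen at 18.75 µM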
TROY signal inh – inhibitors of TROY-driven NF-kB signaling, primary screen, Q293 LMP1-TROYcd cells, NF-kB luciferase, uHTS | Q293 LMP1-TROYcd NF-kB luciferase reporter, 4 h | inhibition, % at 10 µM | 0.98% of 360,000 active;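 active means compounds whose plate-normalised and pattern-corrected inhibition of the luciferase reporter signal at the single screening dose is 50% or more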
CF NFkB inh conf – inhibitors of PAF-induced NF-kB signaling, retest, confirmation, cell-based, GFP fluorescence, single concentration; shares compounds with CF NFkB inh; KKLEB CF airway cells, overnight; inhibition, % at 5 µM; 64% of 1,300 active; in the data active means inhibition above about 40%;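 further: stimulus PAF is a Pseudomonas aeruginosa filtrate and not platelet activating factor; plate controls were DMSO wells with stimulus for no effect and unstimulated DMSO wells for full effect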
* marks the source's active call; other numbers are inactive results; x = no result shown.

SMILES | TWEAK-Fn14 inh | CF NFkB inh | KKLEB cytotox | Peg3 prom inh | HIF-2a block | TROY signal inh | CF NFkB inh conf
CCc1nc2c(OCC(=O)C(C)(C)C)cccn2c1N(C)C(=O)c1ccco1 | -25 | -16 | 8 | 3 | 0 | -3 | x
O=C(NC(c1ccc(F)cc1)c1ccc2ccccc2n1)C1CCN(Cc2ccc3ccccc3n2)CC1 (configuration not stated) | -11 | 11 | 1 | 10 | 19 | -4 | x
Cn1c(=O)c2c(nc(CN3CCN(C(c4ccccc4)c4ccccc4)CC3)n2CCCO)n(C)c1=O | 28 | 10 | -6 | 8 | 19 | -26 | x
O=C(N/N=C(\c1ccccc1)c1cccnc1)c1ccc(O)cc1 | -7 | -10 | 12 | 15 | -4 | -11 | x
COc1ccccc1C(=O)Nc1ccccc1SC(=O)c1ccccc1OC | 47 | 51* | 2 | -93 | -98 | 50* | 39
O=C(NC1c2ccccc2Oc2ccccc21)c1ccc([N+](=O)[O-])cc1 | -36 | -2 | 6 | 10 | 9 | -25 | x
CC(=O)NC(c1cccc([N+](=O)[O-])c1)c1ccc2cccnc2c1O (configuration not stated) | 29 | 1 | -1 | 41 | 10 | 11 | x
O=C(NC1CCCCC1)c1ccc2c(c1)OCO2 | -19 | -10 | -4 | -177 | -164 | -28 | x
COc1ccc(C(=O)c2[nH]c(N)c(C(=O)NCCc3c[nH]c4ccccc34)c2-c2ccc(Cl)c(F)c2)cc1 | 29 | x | x | x | -2 | -22 | x
COc1cccc(CNC(=O)CCNS(=O)(=O)c2ccc(Br)s2)c1 | 5 | 12 | -2 | 8 | 17 | -39 | x
CCOC(=O)Cc1nnc2c(Nc3ccc(Cl)cc3)nc3nonc3n12 | 36 | 51* | -21 | 49 | 7 | 52* | 59*
CCOC(=O)c1ccc(NC(=O)Nc2nncs2)cc1 | 12 | 66* | -22 | -268 | -148 | -7 | 81*
C#CCOc1ccc(CNC[C@H]2O[C@@H](n3ccc(=O)[nH]c3=O)[C@H](O)[C@@H]2O)cc1 | 6 | 5 | 4 | 6 | 9 | 13 | x
Cc1ccc2nc(SCC(=O)Nc3cc(C(F)(F)F)ccc3N3CCOCC3)[nH]c2c1 | 28 | 50* | -8 | 15 | 21 | 40 | 78*
COc1cc(CNCCCN2CCOCC2)cc(Br)c1OCC(=O)N1CCCCC1 | 13 | 4 | -12 | -18 | 0 | -8 | x
CC[C@@]1(c2cccc(C)c2)C(=O)N(C(=O)OC)N1C(=O)OC | 20 | 54* | -25 | 17 | 19 | -6 | 22
C=C1C(=O)[C@]23C[C@H]1CC[C@H]2[C@]1(C)[C@@H](OC(C)=O)CC[C@@](C)(C(=O)O)[C@H]1C[C@@H]3OC(C)=O | 46 | 62* | 1 | 33 | -26 | -15 | 17
CCN(CC)CC1CN(N=Cc2ccc([N+](=O)[O-])o2)C(=O)O1 (configuration not stated) | 4 | 5 | -4 | -3 | -5 | 4 | x
COCCC(=O)N1CCOCC1c1cc(C(=O)NCc2ccccc2)no1 (configuration not stated) | 13 | -2 | 0 | 9 | -4 | 5 | x
CCCCn1c(SCC(N)=O)nc2ccc(N3CCOCC3)cc2c1=O | 3 | 0 | -4 | 2 | 9 | -6 | x
CC(=O)c1c(O)cc2c3c1OC(C)(C)C1CCC(C)(CC31)O2 (configuration not stated) | 79* | 74* | -24 | 44 | 12 | 34 | 66*

Screening results deposited in PubChem BioAssay by Sanford-Burnham Center for Chemical Genomics.
